# Assay results published in PubChem BioAssay AID720651 (The Scripps Research Institute Molecular Screening Center, 2013).
# This is one part of the list. Active and inactive are the calls of the source. No rule for the calls is given here.
# Assay: binds r(CAG) RNA repeats in late stage dose response, late-stage follow-up, biochemical, fluorescence, dose response, powder samples (AID 720651)
# Details: r(CAG) RNA TO-PRO-1 dye displacement
smiles,measurement,value
Cc1noc(NS(=O)(=O)c2ccc(NC(=O)c3oc4ccc(F)cc4c3C)cc2)c1C,IC50,1.26 µM (active)
